# According to PubChem BioAssay (NCI):
# Compounds without any hit were thinned out: in the full panel of roughly 79,000, 15% have a hit. A number with no mark means an inactive call. Calls of active or inactive are those of the source. Cut-off read from the data, not from the text of the source: active = growth inhibition above about 70%; inactive = the rest. Residues, ends and D or L forms follow the SMILES beside them. *: point of attachment. Fmoc = O=C(OCC1c2ccccc2-c2ccccc21)*; Boc = CC(C)(C)OC(=O)*
# Assay: NCI Yeast Anticancer Drug Screen. Data for the rad52 strain (AID 147);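 note: 0% = growth of vehicle-treated control cultures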
# Conditions: S. cerevisiae rad52 mutant growth inhibition, active compounds read high
# Experimental: Growth inhibition of yeast strains with defined genetic alterations is measured as a screen for potential anti-cancer activity. Selected strains with alterations in DNA damage repair or cell cycle control were exposed to compounds and growth inhibition was measured relative to vehicle treated controls. The strain used in this assay is rad52
Compound,growth inhibition (at 1.2 µM) [%],growth inhibition (at 3.7 µM) [%],growth inhibition (at 11.0 µM),growth inhibition (at 33.0 µM),growth inhibition (at 100.0 µM)
COc1ccccc1/C=C\C(=O)C1COCN1 (stereo not given),4,14,25%,71% (active),99% (active)
CC(C)(C)OC(=O)NCCCCC(NC(=O)C(Cc1c[nH]c2ccccc12)NC(=O)OCC1c2ccccc2-c2ccccc21)C(=O)O (stereo not given) (Fmoc-Trp-Lys(Boc)-OH; configuration not given here),-3,0,-2%,10%,58%
NCCCSc1ccccc1,-2,-2,-4%,-4%,-2%
CCO/C=C1\SC(=S)N(c2ccc(OCC)cc2)C1=O,3,-1,0%,25%,70% (active)
Cc1ccc([N+](=O)[O-])c2c(NCCC[N+](C)(C)[O-])c3ccccc3nc12,-8,-4,8%,47%,85% (active)
CCC(C)(C)c1ccc(Oc2ccccc2)c(N)c1,-21,-4,96% (active),99% (active),98% (active)
NC(N)=NC(N)=Nc1ccccc1 (tested in a mixture with another compound),-3,-5,-7%,2%,48%
CCOC(=O)C(Cc1c2ccccc2cc2ccccc12)(NC(C)=O)C(=O)OCC,-2,-2,-4%,-6%,0%
